In test [1] the test system is Plasmodium falciparum Sir2 (PF13_0152, Sir2A). As to the kind of experiment: pfSir2 binders on small-molecule microarrays, primary screen, biochemical, small-molecule microarray, 635 nm fluorescence (AID 1098).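 Further: score merges spot fluorescence intensity with its signal-to-noise ratio.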 Particulars: small-molecule microarray binding, fluorescence 635 nm; higher = more signal.
Test [2] is described as follows: small-molecule microarray binders of probe aDKK1, primary screen, biochemical, biotinylated probe, 635/667 nm fluorescence (AID 1099).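 Further: score merges 667nm spot fluorescence with signal to noise across triplicate slides; reference of the scale not given here.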 The conditions noted are these: higher = more signal.
Test [3] can be described thus: small-molecule microarray binders of probe aCHRDL2, primary screen, biochemical, biotinylated probe, 635/667 nm fluorescence (AID 1100). The conditions noted are these: higher = more signal.
A short description of test [4]: splicing luciferase reporter signal modulators, primary screen, spliceosome inhibition project, cell-based, HEK293, splice +/- reporter (AID 1101).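 Further: HEK293 cells carrying a splicing-competent luciferase reporter gene; test concentration not given here.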 The conditions noted are these: luminescence, 24 h, higher = more signal, called active from +8 up or from −8 down. Background: A reporter such as luciferase makes a cellular process visible.
The target of test [5] is Fibroblast growth factor 10 (Homo sapiens) (UniProt O15520). Nature of the test: FGF10 binders on small-molecule microarrays, primary screen, biochemical, small-molecule microarray, 635 nm fluorescence (AID 1102). Particulars: FGF10 binding, fluorescence 635 nm, higher = more signal.
In test [6] the test system is glycogen synthase kinase-3 (GSK3A per assay name; protocol says GSK3B). As to the kind of experiment: GSK3 binders on small-molecule microarrays, primary screen, biochemical, small-molecule microarray, 635 nm fluorescence, GSK3A (AID 1103). Further: the record names both GSK3A and GSK3B. Particulars: small-molecule microarray binding, fluorescence 635 nm; higher = more signal.
Test [7] deals with Epidermal growth factor receptor (Homo sapiens) (UniProt P00533). Nature of the test: EGFR binders on small-molecule microarrays, primary screen, biochemical, small-molecule microarray, 635 nm fluorescence (AID 1104).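 Further: score merges 667 nm emission intensity with spot signal to noise over triplicate slides.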 The conditions noted are these: EGFR binding, higher = more signal.
Test [8] addresses Follistatin-related protein 3 (Homo sapiens) (UniProt O95633). Nature of the test: FSTL3 binders on small-molecule microarrays, primary screen, biochemical, small-molecule microarray, 635 nm fluorescence (AID 1105).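 Further: score merges emission near 667 nm and signal to noise per printed spot across three slides.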 The conditions noted are these: FSTL3 binding, higher = more signal.
Test [9] concerns the target Dickkopf-related protein 1 (Homo sapiens) (UniProt O94907). As to the kind of experiment: DKK1 binders on small-molecule microarrays, primary screen, biochemical, small-molecule microarray, 635 nm fluorescence scan (AID 1106).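 Further: score merges emission near 667 nm with signal to noise over three replicate slides.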 Particulars: DKK1 binding, higher = more signal.
Test [10] relates to Inhibin beta A chain (activin A). As to the kind of experiment: INHBA (activin A) binders on microarrays, primary screen, biochemical, small-molecule microarray, 635 nm fluorescence scan (AID 1107).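 Further: mouse activin A protein probed at 4.33 µg/mL on printed slides; score merges bound-protein fluorescence near 667 nm with spot signal-to-noise.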 The conditions noted are these: small-molecule microarray binding, higher = more signal.

Activity calls are given as the source filed them.

Fibroblast growth factor 10 (Homo sapiens), sequence (O15520 whole entry, looked up): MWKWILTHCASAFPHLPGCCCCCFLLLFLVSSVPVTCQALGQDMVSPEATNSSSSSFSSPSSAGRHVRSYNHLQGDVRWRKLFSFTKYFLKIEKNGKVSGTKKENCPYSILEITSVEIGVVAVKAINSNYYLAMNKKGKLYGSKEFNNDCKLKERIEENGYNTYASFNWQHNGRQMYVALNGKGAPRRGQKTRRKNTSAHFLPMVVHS
Dickkopf-related protein 1 (Homo sapiens), sequence (O94907 whole entry, looked up): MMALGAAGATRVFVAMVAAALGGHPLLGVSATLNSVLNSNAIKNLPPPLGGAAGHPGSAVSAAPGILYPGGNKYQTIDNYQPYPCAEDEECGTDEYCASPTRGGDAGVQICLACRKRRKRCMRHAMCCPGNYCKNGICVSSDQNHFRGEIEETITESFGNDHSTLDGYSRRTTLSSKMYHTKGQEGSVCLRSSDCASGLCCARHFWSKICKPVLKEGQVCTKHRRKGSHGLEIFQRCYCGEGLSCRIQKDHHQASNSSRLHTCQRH
Follistatin-related protein 3 (Homo sapiens), sequence (O95633 whole entry, looked up): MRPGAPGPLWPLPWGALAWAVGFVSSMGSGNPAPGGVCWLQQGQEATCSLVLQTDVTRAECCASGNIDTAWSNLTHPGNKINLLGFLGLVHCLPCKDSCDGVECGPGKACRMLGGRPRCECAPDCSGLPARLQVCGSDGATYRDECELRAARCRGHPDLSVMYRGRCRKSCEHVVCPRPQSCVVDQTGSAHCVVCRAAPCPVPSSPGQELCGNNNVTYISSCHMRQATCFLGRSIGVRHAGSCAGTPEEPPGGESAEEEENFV
Epidermal growth factor receptor (Homo sapiens), sequence (P00533 whole entry, looked up): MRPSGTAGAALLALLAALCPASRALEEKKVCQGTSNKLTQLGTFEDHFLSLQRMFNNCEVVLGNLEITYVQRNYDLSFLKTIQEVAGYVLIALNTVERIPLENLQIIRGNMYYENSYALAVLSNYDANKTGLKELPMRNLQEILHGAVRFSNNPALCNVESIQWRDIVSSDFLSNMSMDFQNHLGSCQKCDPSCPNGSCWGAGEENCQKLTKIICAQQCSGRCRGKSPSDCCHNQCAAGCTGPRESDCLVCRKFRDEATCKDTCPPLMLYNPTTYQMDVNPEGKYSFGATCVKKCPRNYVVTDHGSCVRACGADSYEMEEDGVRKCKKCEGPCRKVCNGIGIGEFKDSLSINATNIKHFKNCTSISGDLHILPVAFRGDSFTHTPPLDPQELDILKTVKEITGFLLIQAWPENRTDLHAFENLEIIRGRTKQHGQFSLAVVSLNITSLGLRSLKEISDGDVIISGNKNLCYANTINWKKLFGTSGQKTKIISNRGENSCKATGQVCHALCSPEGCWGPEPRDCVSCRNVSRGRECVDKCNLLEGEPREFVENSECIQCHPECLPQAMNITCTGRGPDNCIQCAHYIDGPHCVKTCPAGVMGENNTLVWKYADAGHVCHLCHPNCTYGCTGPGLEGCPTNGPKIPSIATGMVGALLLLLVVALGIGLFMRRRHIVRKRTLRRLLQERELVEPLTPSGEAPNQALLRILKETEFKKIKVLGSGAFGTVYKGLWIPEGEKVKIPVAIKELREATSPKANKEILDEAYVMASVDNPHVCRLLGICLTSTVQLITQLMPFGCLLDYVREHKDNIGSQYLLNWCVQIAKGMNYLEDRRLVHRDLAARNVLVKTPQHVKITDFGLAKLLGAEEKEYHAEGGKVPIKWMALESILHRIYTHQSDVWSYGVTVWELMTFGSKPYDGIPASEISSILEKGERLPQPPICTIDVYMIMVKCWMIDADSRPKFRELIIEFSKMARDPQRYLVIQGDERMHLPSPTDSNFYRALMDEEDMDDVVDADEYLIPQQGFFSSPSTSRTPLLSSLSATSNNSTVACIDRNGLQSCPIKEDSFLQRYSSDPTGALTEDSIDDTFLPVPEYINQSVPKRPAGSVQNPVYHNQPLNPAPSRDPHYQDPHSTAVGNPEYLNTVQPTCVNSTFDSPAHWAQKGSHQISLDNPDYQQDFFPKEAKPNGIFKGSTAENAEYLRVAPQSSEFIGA

With `O=C1O[C@@H](c2ccccc2)[C@@H](c2ccccc2)N2[C@@H](c3ccc(O)cc3)[C@]3(C(=O)Nc4ccc(C#CCCO)cc43)[C@@H](C(=O)N3CCCCCCC3)[C@H]12`, the composite z-score in test [1] stood at 1.83; in test [2], 1.7; in test [3] it was 1.07; in [5] it was 0.837; in [6], 0.78; in test [7], 0.201. In addition, the composite z-score in test [8] worked out at 1.43; in test [9], 0.843; in [10], 1.67. The z-score in test [4] was 0.62 (inactive).
As for `NC(=O)[C@]1(Cc2ccccc2)N=C(c2ccc(OCCCO)cc2)O[C@@H]1c1ccccc1`, the composite z-score in test [1] is 0.647; in test [2], 1.2; in test [3], 0.751; in test [5] it was 0.61; in test [6], 0.0914; in [7] it was -0.722. The composite z-score in test [8] is -0.144; in test [9], -0.109; in test [10] it was 0.558. Besides, the z-score in test [4] was -0.072 (inactive).
For the compound `O=C1OCCC/C=C\[C@H]2OC34C=CCN(Cn5nnc6ccccc65)C(=O)[C@H]3N(CCCO)C(=O)[C@@H]4C12` (stereo not given in full), the composite z-score in [1] is 0.649; in [2], -0.282; in test [3], 0.741; in [5], -1.34; in test [6] it was -0.556; in test [7], -1.43. Further, the composite z-score in [8] is -0.921; in test [9], -1.16; in [10] it was -0.0648. Further, the z-score in test [4] is 0.288 (inactive).
In the case of `COCCCNC(=O)[C@@]1(C)c2ccccc2C(=O)N(Cc2ccccc2)[C@H]1c1ccc(CO)cc1`, the composite z-score in test [1] was 1.43; in test [2], -0.0769; in test [3], 1.02; in [5], -0.398; in [6], -0.595; in test [7], -0.848. Moreover, the composite z-score in test [8] was -1.03; in [9], -1.76; in test [10], -0.79. Moreover, in test [4], the z-score was -0.626 (inactive).
With `O=C1C2C=CC(C(O)c3ccc(-c4ccccc4)s3)N(Nc3ccccc3F)C2C(=O)N1c1ccccc1` (stereo not given), the composite z-score in test [1] is 0.913; in [2] it was 1.22; in [3], 1.27; in [5], 0.772; in test [6], 0.806; in [7] it was 0.247. Besides, the composite z-score in test [8] amounted to 0.817; in test [9], 0.0154; in [10], 0.948. Besides, the z-score in test [4] is 0.25 (inactive).
As for `CC1(C)C(=O)C(c2ccccc2)=C2CN3C(=O)N(CCc4ccccc4)C(=O)C3(Cc3ccccc3)C=C21` (stereo not given), the composite z-score is 0.155 in [1]; 1.06 in test [2]; 1.12 in test [3]; 0.363 in test [5]; 0.182 in [6]; -0.0726 in [7]. Besides, the composite z-score is 0.949 in [8], -1.03 in test [9] and 1.09 in test [10]. Further, the z-score in test [4] was 0.917 (inactive).
In the case of `COC(=O)[C@@]1(Cc2ccccc2)[C@H]2c3cc(C(=O)N(C)C)n(Cc4ccccc4)c3C[C@H]2CN1C(=O)c1ccccc1`, the composite z-score in test [1] is 1.05; in test [2], 0.855; in [3] it was 0.816; in test [5], 0.69; in [6] it was -0.0617; in test [7], -0.262. For the same compound, the composite z-score in test [8] was 0.383; in [9] it was -0.61; in test [10] it was 0.735. The z-score in test [4] is -1.03 (inactive).
For `CN(C)CCCCNC(=O)[C@@H]1C[C@@H]2C(=O)N[C@@H](CCCCN)C(=O)N2[C@@H]1c1cccc(OCCO)c1`, the composite z-score is 1.9 in test [1]; 0.123 in test [2]; 0.74 in [3]; -0.383 in [5]; 0.0265 in test [6]; -1.22 in test [7]. The figures for the composite z-score in test [8], in [9] and in [10] were -0.795, -0.988 and 0.0049, respectively. Besides, the z-score in test [4] was -0.239 (inactive).
Consider `[N-]=[N+]=NCc1ccccc1[C@H]1OC(c2ccc(OCCCO)cc2)=N[C@@]1(Cc1ccccc1)C(=O)O`, for which the composite z-score stood at 0.208 in test [1]; 0.213 in test [2]; 0.884 in test [3]; 0.621 in [5]; 0.51 in test [6]; 0.0378 in test [7]. The composite z-score is 0.47 in test [8], -0.213 in test [9] and 1.25 in test [10]. Further, the z-score in test [4] is -1.01 (inactive).
For the compound `Cc1ccc([C@H]2C(C(=O)O)=C[C@@H](C(C)C)N2S(=O)(=O)c2ccc(C)cc2)cc1`, the composite z-score was 0.853 in [1]; 0.309 in [2]; 0.68 in [3]; 0.265 in [5]; 0.914 in test [6]; -0.206 in test [7]. Besides, the composite z-score in [8] was -0.103; in [9], -0.329; in [10] it was 0.479. For the same compound, in test [4], the z-score is -0.349 (inactive).
Consider `O=c1cccc(-c2ccccc2)o1`, for which the composite z-score in [1] was 0.906; in test [2] it was -0.196; in test [3], -0.186; in test [5] it was 0.421; in [6] it was 0.211; in test [7], -0.648. The figures for the composite z-score in test [8], in [9] and in [10] were -0.337, -0.1 and 1.4, respectively. Further, the z-score in test [4] was 0.92 (inactive).
As to `C=CCNC(=O)[C@@H]1[C@H]2C(=O)O[C@H](c3ccccc3)[C@H](c3ccccc3)N2[C@H](c2ccccc2OCCO)[C@@]12C(=O)N(C(=O)OCCOC)c1ccc(C#CCC(C(=O)OC)C(=O)OC)cc12`, the composite z-score in test [1] is 1.89; in [2], 2; in [3], 1.09; in test [5] it was 1.43; in [6], 1.31; in [7], 1.25. Further, the composite z-score in test [8] amounted to 1.5; in test [9], 1.34; in [10], 1.33. Moreover, the z-score in test [4] was -0.235 (inactive).
In the case of `COc1ccc([Si](C)(C)[C@H]2[C@H](CCO)O[C@@]3(C(=O)N(Cc4cccc(N5C(=O)c6cccc7cccc5c67)c4)c4ccccc43)[C@@H]2C)cc1`, the composite z-score is 1.25 in test [1]; -0.207 in [2]; 0.442 in test [3]; 0.668 in [5]; 0.149 in test [6]; -0.437 in test [7]. The composite z-score is 0.277 in [8], -0.701 in [9] and -0.345 in test [10]. Also, the z-score in test [4] was -1.27 (inactive).
With `O=C(CS)NCCCCCNC(=O)[C@H]1C[C@H]2C(=O)N[C@@H](Cc3ccccc3)C(=O)N2[C@H]1c1cccc(OCCO)c1`, the composite z-score in test [1] was found to be 1.4; in test [2] it was 0.185; in test [3], 0.373; in test [5], 1.41; in test [6], 1.36; in [7], 0.98. The composite z-score in test [8] was found to be 1.42; in test [9] it was 1.61; in test [10], 0.597. Further, in test [4], the z-score is 0.101 (inactive).
Regarding `COC(=O)[C@@]1(Cc2ccc(F)cc2)[C@H]2c3cc(C(=O)N(C)C)n(CCCNc4ccc(C(F)(F)F)cc4Cl)c3C[C@H]2CN1C(=O)c1ccccc1`, the composite z-score was 1.08 in test [1]; 1.4 in test [2]; 1.38 in test [3]; 0.808 in test [5]; 1.29 in test [6]; -0.19 in test [7]. In addition, the composite z-score is 1.2 in [8], -0.667 in test [9] and -0.0131 in test [10]. Moreover, the z-score in test [4] is -1.75 (inactive).
Regarding `CCOC(=O)C[C@H]1[C@H](OC(=O)c2ccc(C(=O)c3ccccc3)cc2)[C@@H](NC(=O)c2ccc3ccccc3n2)c2cc(OCCCO)ccc2N1C(=O)c1ccc2ccccc2n1`, the composite z-score is 0.143 in [1]; 0.492 in test [2]; 0.661 in test [3]; 0.418 in test [5]; 0.232 in [6]; 0.703 in test [7]. The figures for the composite z-score in test [8], in test [9] and in [10] were 0.154, 0.0952 and 0.41, respectively. Moreover, the z-score in test [4] is -0.679 (inactive).
`[N-]=[N+]=NCc1ccccc1[C@H]1OC(c2ccc(OCCCO)cc2)=N[C@@]1(Cc1ccccc1)C(=O)NCC(O)CO` (stereo not given in full): the composite z-score in test [1] is 1.27; in test [2], 0.847; in test [3] it was 1.21; in [5], 0.782; in test [6], 1.27; in test [7] it was -0.187. For the same compound, the composite z-score was -0.751 in test [8], -0.651 in test [9] and 0.33 in test [10]. Moreover, the z-score in test [4] is -0.807 (inactive).

Source of the values: PubChem BioAssay.
